In all, about 33,000 sequences were measured (“E-score (-0.5 to 0.5)”: median about -0.056, highest 2% from about 0.38 on). Many of the other results were omitted from the sample, so the highest values are more common in it than they were.
These sequences were tested against Stb4 (UniProt P50104) (assay: PBM E-score (8-mer binding enrichment) (E-score (-0.5 to 0.5)); higher = stronger / more preferred TF binding). Settings: protein concentration: 200 nM; construct: GST-DNA-binding domain.
Experimental: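 Universal 'all 10-mer' protein binding microarrays (Agilent AMADID 015681) probed with GST-tagged S. cerevisiae TFs (full-length or DBD) made by in vitro transcription/translation (PURExpress), about 100-200 nM. Bound TF was detected with fluorescent anti-GST. Each ungapped 8-mer (which stands for itself and its reverse complement) is scored by the PBM enrichment score (E-score), a modified Wilcoxon-Mann-Whitney statistic from -0.5 to +0.5, computed with the Universal PBM Analysis Suite. Scale: above 0.35 generally sequence-specific binding.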

UniProt P50104, sequence (P50104 whole entry, the tested form may be a part): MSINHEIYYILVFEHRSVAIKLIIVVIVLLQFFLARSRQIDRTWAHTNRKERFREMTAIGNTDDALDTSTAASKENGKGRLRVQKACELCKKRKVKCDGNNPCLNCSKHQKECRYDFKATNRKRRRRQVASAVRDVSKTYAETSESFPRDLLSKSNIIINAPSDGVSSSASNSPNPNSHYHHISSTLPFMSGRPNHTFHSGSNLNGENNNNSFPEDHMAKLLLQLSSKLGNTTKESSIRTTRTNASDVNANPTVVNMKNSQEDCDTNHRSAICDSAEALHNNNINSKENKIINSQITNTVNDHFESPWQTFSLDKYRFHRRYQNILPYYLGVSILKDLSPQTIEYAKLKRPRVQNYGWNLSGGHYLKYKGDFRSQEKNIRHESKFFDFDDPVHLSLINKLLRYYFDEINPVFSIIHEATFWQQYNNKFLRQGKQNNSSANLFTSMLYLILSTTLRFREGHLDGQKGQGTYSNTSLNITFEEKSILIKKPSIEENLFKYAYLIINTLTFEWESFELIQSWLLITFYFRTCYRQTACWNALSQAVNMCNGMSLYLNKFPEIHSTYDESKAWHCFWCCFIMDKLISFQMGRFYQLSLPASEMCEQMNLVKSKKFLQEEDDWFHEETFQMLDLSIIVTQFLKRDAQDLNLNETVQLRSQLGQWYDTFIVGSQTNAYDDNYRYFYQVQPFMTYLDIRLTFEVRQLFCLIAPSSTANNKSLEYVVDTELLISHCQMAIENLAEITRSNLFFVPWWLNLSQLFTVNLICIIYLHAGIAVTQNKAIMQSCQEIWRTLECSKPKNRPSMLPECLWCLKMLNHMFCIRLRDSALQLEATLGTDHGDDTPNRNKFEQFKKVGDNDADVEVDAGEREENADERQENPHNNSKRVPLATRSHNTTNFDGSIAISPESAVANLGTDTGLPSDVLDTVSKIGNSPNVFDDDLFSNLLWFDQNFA

Sequence	PBM E-score
CTAATCGA	-0.105
AGCGTAGG	-0.0217
CGGAAGTC	0.414
CCCGCAAC	0.228
CAAAATAC	-0.00837
ACCACCAA	0.031
CGGATATC	0.426
AGGGAAGA	-0.277
AACGGAAC	0.348
AGTTCGTG	-0.157
GTGTCGTA	-0.0741
CGAGGATA	0.0376
ACCGAGGG	0.27
CATACGGG	0.152
CGAGTAAC	0.166
GCCGAGTA	0.374
TACGGAGA	0.0409
CCCCCGGA	0.176
GCCCGAAC	0.262
CCTTCTTA	-0.143
AACTTGCC	0.139
AACCGCCG	0.22
CGACCCGA	0.4
GGATCCGA	0.459
AGACCCGG	0.305
ACCCGACG	0.425

Sequence	PBM E-score
AAAACTTT	0.0161
CACCCAAA	-0.0471
GAGAAATC	0.0628
GTCCTGAA	-0.197
CGAGCACC	0.204
ATCTAACA	-0.00015
ACATAGAG	-0.166
AGGAAACG	-0.164
CCGAGCGC	0.44
AGGATAGA	-0.107
CTGATGTC	0.0602
ATTCCGAA	0.464
ATGCTCGC	-0.239
ACTCCGAT	0.242
GCTCGGGA	0.464
CACCGGAG	0.125
ACCTTCCG	0.4
ATCCGAAT	0.48
TACGAACA	-0.191
CTCTCGGC	0.397
CTACTGAC	-0.0845
ATCTTCCG	0.436
ACACGGAA	0.338
CCTCTTAC	-0.274
CCGGTCAC	0.108
CGCATCCG	0.408

Sequence	PBM E-score
ATCGGACC	0.308
AACAGGAA	-0.219
GTCGAGGA	-0.239
GAAAAGTC	-0.011
AATCCGTG	0.172
CCGACCTA	0.296
CGTTCCCC	-0.014
ACGGTGTC	0.0812
GTCCGAAC	0.335
AAATGCGT	-0.129
CTCGGATC	0.481
ATTTTCGG	0.423
TTGGCAAA	-0.183
AGCTTCGG	0.395
AGGATGGA	0.0445
TCTCCGAA	0.384
ACTTGACA	-0.05
AATTCCGA	0.46
AGATCTGG	-0.188
GGCCGAAA	0.319
CCTGGCAC	-0.00805
AGGATAGC	0.206
CCTCCGCG	0.159
GACGGGTA	0.267
GCGTCGGA	0.449
ATTGTAGA	-0.132

Sequence	PBM E-score
CGTAGTGA	-0.114
AGCTCATA	-0.0221
AGAGATTC	-0.00647
GTGAAAGA	0.0652
CGGAAGCA	0.435
GGTCGGAA	0.439
CAGAATAA	-0.0851
GCCTTCAA	-0.13
TCGGATCA	0.46
AACTCGGC	0.364
GATTCGAC	-0.233
GCATCCGC	0.295
ATTCCGCA	0.169
TCGGAACA	0.479
ATATCCAG	-0.114
CAAATGCG	-0.127
ACCTCTAC	-0.0322
GCCGGAAA	0.401
AGCTCGCA	-0.108
GGGCATGA	-0.248
AGGCTGGG	-0.236
ATTCCGTA	0.265
AGTTCCAA	0.012
CGCACCAC	-0.0216
AATCCGGC	0.241
GTCTAGAC	-0.342

Sequence	PBM E-score
AACGGCTA	0.16
AGCCGGAT	0.396
ATTAGCCC	-0.0135
GAACCGAC	0.286
CATTCCGG	0.358
CGGATCAG	0.33
ATCCTAGG	-0.0251
GTCGGCAC	0.361
AAACTCGC	-0.0551
ATCCGAGG	0.481
GGGGAAGA	-0.186
GCTCCCAA	-0.272
ACGAGGCC	-0.0545
ACTCCTCT	-0.061
CTTTCCAC	0.0376
GATGCCGC	0.0124
CCTATCCG	0.391
GATCGGAA	0.425
CTACGCCA	-0.271
CGCTCGCC	-0.0544
ATTATCCG	0.475
AGACACTA	0.00615
CTGATCCA	-0.0972
GAGAAATA	0.0451
CGGAACCC	0.359
CGAGCGCG	0.235

Sequence	PBM E-score
TTCCGAAA	0.468
ATGGTCGC	-0.0565
AATTCGAA	-0.191
GGGAAATA	0.157
GCGGGGGA	0.0109
CATATGAC	-0.132
AGGATGAA	-0.0759
ATTACCCA	-0.0268
GATTATCA	0.0201
CCCTATGC	-0.0929
ATGCCGAG	0.423
CTGATATC	0.136
ATTCCCGA	0.451
CCAGTTGC	-0.0304
CGGAAGTA	0.419
AACCCGAC	0.324
GTACCCGA	0.437
TCGGATAA	0.487
AGAGCAAC	-0.287
CCGAATAA	0.381
GCGAGCTA	-0.0842
AAAGGCGA	-0.0639
TCTCGGCA	0.446
AGCCCGAC	0.0817
ATTAACCC	0.212
GTCGGGGA	0.225

Sequence	PBM E-score
CGCTCCCA	-0.0934
CCCGCTTA	0.0362
CGCGACTC	-0.0117
GATCCCGA	0.417
GCGCTGAC	-0.0933
ATGCTGTC	-0.134
AACCAAGC	-0.109
AATAACTC	-0.0405
GATCGGCC	0.218
ATTCGCAG	-0.152
AATATAAC	0.109
GTTCCGCA	0.293
TCGGTAAA	0.433
GACGTACC	-0.0237
TCATTGCA	-0.328
ACTGAGTC	-0.0516
CGCCTGCC	-0.0366
CACCTGAG	-0.337
GTCCGGAA	0.373
CACGGCCC	0.0623
